# Laboratory results published in PubChem BioAssay (Tox21).
# Values without a mark were called inactive. Inconclusive results are not listed. Entries that show only a call come without a potency. Active and inactive are the calls of the source. Unless noted, calls follow the shape of the dose curve; as a rule, active = well fitted curve in the direction sought with a large enough effect in the repeat runs; inconclusive = weak or mixed curves; inactive = no such curve, though single readings can be large; an effect the other way counts as inactive or inconclusive.
# Legend:
# [1] = target: Progesterone receptor (Homo sapiens) (UniProt P06401); test: qHTS assay to identify small molecule antagonists of the progesterone receptor (PR) signaling pathway (AID 1346795; active = well fitted inhibition curve with a large enough effect in the signal ratio in the repeat runs, not every such curve was filed as active; the % refers to the signal ratio; also: potency is read from the fitted curve at half-maximal effect)
# Progesterone receptor (Homo sapiens), sequence (P06401 whole entry, looked up): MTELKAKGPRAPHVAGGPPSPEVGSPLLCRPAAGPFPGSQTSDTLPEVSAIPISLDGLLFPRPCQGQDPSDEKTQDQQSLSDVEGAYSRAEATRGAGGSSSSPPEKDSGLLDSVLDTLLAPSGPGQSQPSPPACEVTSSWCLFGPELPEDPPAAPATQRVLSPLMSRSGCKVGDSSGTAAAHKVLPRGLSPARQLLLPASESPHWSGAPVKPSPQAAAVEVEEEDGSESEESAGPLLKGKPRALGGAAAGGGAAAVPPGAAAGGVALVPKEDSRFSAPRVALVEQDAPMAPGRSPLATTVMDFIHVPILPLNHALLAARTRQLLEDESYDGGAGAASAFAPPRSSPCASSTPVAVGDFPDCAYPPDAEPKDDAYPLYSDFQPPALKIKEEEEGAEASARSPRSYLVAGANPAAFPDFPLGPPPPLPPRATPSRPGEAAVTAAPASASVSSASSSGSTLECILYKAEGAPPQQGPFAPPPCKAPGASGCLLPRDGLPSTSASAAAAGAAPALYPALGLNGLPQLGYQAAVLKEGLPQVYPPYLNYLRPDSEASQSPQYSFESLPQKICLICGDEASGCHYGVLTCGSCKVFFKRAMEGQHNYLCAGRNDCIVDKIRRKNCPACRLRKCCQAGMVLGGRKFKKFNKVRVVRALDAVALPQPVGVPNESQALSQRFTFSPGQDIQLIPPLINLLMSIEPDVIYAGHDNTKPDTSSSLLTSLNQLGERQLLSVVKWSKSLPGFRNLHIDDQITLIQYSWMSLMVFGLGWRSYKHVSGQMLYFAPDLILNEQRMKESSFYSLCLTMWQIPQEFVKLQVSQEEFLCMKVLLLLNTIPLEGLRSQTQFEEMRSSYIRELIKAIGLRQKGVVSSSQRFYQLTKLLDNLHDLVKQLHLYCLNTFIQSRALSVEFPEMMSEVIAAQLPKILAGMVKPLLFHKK
# In short: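 Inhibition of R5020-induced (1 nM final) beta-lactamase reporter signal in PR-UAS-bla HEK293T cells was scored by FRET fluorescence after overnight (16 hr) compound treatment.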
# [2] = qHTS assay to identify small molecule agonists of the progesterone receptor (PR) signaling pathway - cell viability counter screen (AID 1346799; calls by dose curve; also: nearly all actives have a fitted effect of over 45% in size; also: potency is read from the fitted curve at half-maximal effect)
# In short: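 Cytotoxicity in PR-bla HEK293T cells: 16 h compound, 37C; CellTiter-Glo added post-FRET read; luminescence after 30 min RT.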
# [3] = qHTS assay to identify small molecule agonists of the TGF-beta/Smad signaling pathway - cell viability counter screen (AID 1346829); also: top concentration of the series differs between compounds; nearly all actives have a fitted effect of over 45% in size
# In short: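 CellTiter-Glo luminescence readout; SBE-bla HEK 293T cells, overnight plating, compound 5 hr at 37 C/5% CO2, then bla substrate 2 hr RT, then CellTiter-Glo 30 min RT.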
# [4] = qHTS assay to identify small molecule agonists of the TGF-beta/Smad signaling pathway (AID 1346859; active = well fitted activation curve with a large enough effect in the signal ratio in the repeat runs, not every such curve was filed as active; the % refers to the signal ratio; also: series mostly up to about 77 µM)
# In short: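 Stable Smad binding element-beta-lactamase HEK 293T cells; 5 hr compound exposure at 37 C under 5% CO2; 2 hr room-temperature substrate step; fluorescence excited at 405 nm, collected at 460 nm and 530 nm.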
# [5] = target: Thyrotropin-releasing hormone receptor (Homo sapiens) (UniProt P34981); test: qHTS assay to identify small molecule antagonists of the thyrotropin-releasing hormone receptor (TRHR) signaling pathway (AID 1346877; active = well fitted inhibition curve with a large enough effect in the repeat runs, not every such curve was filed as active; also: series mostly up to about 51 µM)
# Thyrotropin-releasing hormone receptor (Homo sapiens), sequence (P34981 whole entry, looked up): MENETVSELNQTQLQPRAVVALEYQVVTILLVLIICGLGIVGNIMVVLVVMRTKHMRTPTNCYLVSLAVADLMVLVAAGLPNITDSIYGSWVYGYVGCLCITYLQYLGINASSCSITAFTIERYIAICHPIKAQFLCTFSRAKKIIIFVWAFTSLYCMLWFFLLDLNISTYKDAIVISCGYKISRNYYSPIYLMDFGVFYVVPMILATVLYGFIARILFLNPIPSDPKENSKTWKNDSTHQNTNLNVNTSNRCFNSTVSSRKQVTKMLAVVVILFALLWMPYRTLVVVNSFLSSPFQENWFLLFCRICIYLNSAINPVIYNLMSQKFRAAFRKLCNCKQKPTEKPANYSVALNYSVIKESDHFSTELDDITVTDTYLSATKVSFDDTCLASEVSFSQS
# In short: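 Kinetic fluorescence (3 min, 1 s resolution) following stimulation with TRH at 1 nM final; HEK293 cells bearing human TRHR; 5 min compound preincubation at RT; concentration-response over 15 points, triplicates.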
# [6] = target: Thyrotropin-releasing hormone receptor (Homo sapiens) (UniProt P34981); test: qHTS assay to identify small molecule agonists of the thyrotropin-releasing hormone receptor (TRHR) signaling pathway (AID 1346891; calls by dose curve;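 also: HEK293 cells expressing TRHR with calcium dye readout; series mostly up to about 58 µM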)
# In short: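 In 1536-format, 1500 TRHR-Hek293 cells per well grew 18 h, took up calcium dye for 2 h at 37 °C, received compound, and were read kinetically; 15-point titrations, triplicates.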
# [7] = qHTS assay to identify small molecule antagonists of the TGF-beta/Smad signaling pathway - cell viability counter screen (AID 1346824); also: nearly all actives have a fitted effect of over 50% in size
# In short: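 Cytotoxicity counter-screen run in the same wells as the beta-lactamase Smad reporter read: CellTiter-Glo luminescence after 30 min at room temperature. HEK 293T SBE-bla cells had 5 hr compound exposure at 37 C with TGF-beta1 (0.25 ng/mL stock).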
# [8] = Human pregnane X receptor (PXR) small molecule agonists, qHTS cell viability counter screen (AID 1346977); also: nearly all actives have a fitted effect of over 50% in size; also: potency is read from the fitted curve at half-maximal effect
# In short: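 Readout is CellTiter-Fluor fluorescence from PXR-Luc HepG2 cells. Plated cells rested 5hr, then were treated with compounds for 24hr at 37C and 5% CO2, with reagent present during the last hour.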
# [9] = target: Progesterone receptor (Homo sapiens) (UniProt P06401); test: qHTS assay to identify small molecule agonists of the progesterone receptor (PR) signaling pathway (AID 1346784; calls by dose curve; also: nearly all actives have a fitted effect of over 30% in size)
# In short: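 Using charcoal-stripped serum (2%) to limit endogenous steroids, PR-UAS-bla HEK 293T cells received compounds for 16 hr at 37C after 6 hr plating; beta-lactamase FRET fluorescence was recorded following 2 hr substrate loading at room temperature.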
# [10] = qHTS assay to identify small molecule antagonists of the progesterone receptor (PR) signaling pathway - cell viability counter screen (AID 1346798); also: nearly all actives have a fitted effect of over 50% in size; also: potency is read from the fitted curve at half-maximal effect; as to activity change, negative = cytotoxicity: series mostly up to about 92 µM
# In short: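 ATP content as viability readout: CellTiter-Glo luminescence, 30 min room temperature, in PR-UAS-bla HEK293T cells after 16 hr compound/R5020 treatment at 37C and 5% CO2.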
structure (smiles),measurement,setting,value
ICCc1ccccc1,Potency,[1],59.9 µM (active)
same,Potency,[2],59.9 µM (active)
same,outcome,[3],inactive
same,outcome,[4],inactive
same,outcome,[5],inactive
same,Potency,[6],inactive
O=C1CCN(c2ccccc2)N1,Potency,[1],inactive
same,Potency,[2],inactive
same,outcome,[7],inactive
same,outcome,[4],inactive
same,outcome,[5],inactive
same,Potency,[6],inactive
same,Potency,[8],inactive
CN(C)CCOc1ccccc1Cc1ccccc1,outcome,[7],inactive
same,outcome,[3],inactive
same,outcome,[4],inactive
same,outcome,[5],inactive
same,Potency,[6],inactive
same,Potency,[8],inactive
Nc1ccc(Oc2ccc(N)c(N)c2)cc1,outcome,[7],inactive
same,outcome,[3],inactive
same,outcome,[4],inactive
same,outcome,[5],inactive
same,Potency,[6],inactive
Cc1nc(N)nc(N)c1-c1ccc(Cl)c(Cl)c1,Potency,[9],inactive
same,Potency,[2],inactive
same,outcome,[4],inactive
same,outcome,[5],inactive
same,Potency,[6],inactive
CCCC1CCC(=O)O1 (stereo not given),Potency,[9],inactive
same,Potency,[2],inactive
same,outcome,[7],inactive
same,outcome,[3],inactive
same,outcome,[5],inactive
same,Potency,[6],inactive
same,Potency,[8],inactive
CN1[C@@H]2CC[C@H]1CC(OC(=O)c1c[nH]c3ccccc13)C2 (stereo not given in full),Potency,[10],inactive
same,outcome,[7],inactive
same,outcome,[4],inactive
same,outcome,[5],inactive
same,Potency,[6],inactive
same,Potency,[8],inactive
COc1ccc2nc(NC(=O)Nc3ccccc3)sc2c1,Potency,[9],inactive
same,Potency,[2],inactive
same,outcome,[7],inactive
same,outcome,[4],inactive
same,outcome,[5],inactive
same,Potency,[6],inactive
Cc1cccc(C)c1NC(=O)CN1CCCCCC1,Potency,[10],inactive
same,Potency,[2],inactive
same,outcome,[7],inactive
same,outcome,[3],inactive
same,outcome,[4],inactive
same,Potency,[8],inactive
CO[Si](C)(C)OC,Potency,[9],inactive
same,Potency,[2],inactive
same,outcome,[3],inactive
same,outcome,[4],inactive
same,outcome,[5],inactive
same,Potency,[6],inactive
same,Potency,[8],inactive
CC(C)O,Potency,[9],inactive
same,Potency,[2],inactive
same,outcome,[7],inactive
same,outcome,[3],inactive
same,outcome,[4],inactive
same,outcome,[5],inactive
same,Potency,[6],inactive
same,Potency,[8],inactive
CCCCCCCCCC#N,Potency,[9],inactive
same,outcome,[3],inactive
same,outcome,[4],inactive
same,outcome,[5],inactive
same,Potency,[6],inactive
CCCCOc1cc(C(=O)NCCN(CC)CC)c2ccccc2n1,Potency,[9],inactive
same,outcome,[7],inactive
same,outcome,[3],inactive
same,outcome,[4],inactive
same,outcome,[5],inactive
same,Potency,[6],inactive
same,Potency,[8],21.1 µM (active)
CCCCCCOc1ccc(N)cc1,Potency,[9],inactive
same,Potency,[2],inactive
same,outcome,[7],inactive
same,outcome,[3],inactive
same,outcome,[4],inactive
same,Potency,[8],inactive
COc1ccc(Nc2ccc(OC)cc2)cc1,Potency,[9],inactive
same,Potency,[2],inactive
same,outcome,[7],inactive
same,outcome,[4],inactive
same,outcome,[5],inactive
same,Potency,[6],inactive
same,Potency,[8],inactive
CC(C)(CO)[C@@H](O)C(=O)NCCC(=O)O,Potency,[9],inactive
same,outcome,[7],inactive
same,outcome,[3],inactive
same,outcome,[4],inactive
same,outcome,[5],inactive
same,Potency,[6],inactive
same,Potency,[8],inactive
CC(C)c1ccccc1,Potency,[9],inactive
same,outcome,[7],inactive
same,outcome,[3],inactive
same,outcome,[4],inactive
same,outcome,[5],inactive
same,Potency,[6],inactive
same,Potency,[8],inactive
CCOC(=O)c1ccccc1O,Potency,[2],inactive
same,outcome,[3],inactive
same,outcome,[5],inactive
same,Potency,[6],inactive
same,Potency,[8],inactive
CCCCC(=O)O[C@]1(C(=O)CO)[C@H](C)C[C@H]2[C@@H]3CCC4=CC(=O)C=C[C@]4(C)[C@@]3(F)[C@@H](O)C[C@@]21C,Potency,[1],inactive
same,Potency,[10],inactive
same,outcome,[7],inactive
same,outcome,[4],inactive
CCC(=O)O[C@]1(C(=O)SCF)[C@H](C)C[C@H]2[C@@H]3C[C@H](F)C4=CC(=O)C=C[C@]4(C)[C@@]3(F)[C@@H](O)C[C@@]21C,Potency,[1],inactive
same,Potency,[2],inactive
same,outcome,[7],inactive
same,outcome,[3],inactive
same,outcome,[4],inactive
same,outcome,[5],inactive
same,Potency,[6],inactive
same,Potency,[8],inactive
CC[C@H]1CC[C@H](NCc2cc3c(cc2OC)[C@H]2C[C@H]2C(=O)N3C)[C@H](c2ccccc2)N1,Potency,[9],inactive
same,outcome,[3],inactive
same,outcome,[4],inactive
same,outcome,[5],inactive
same,Potency,[6],inactive
same,Potency,[8],30.6 µM (active)
NC/C=C/C(=O)O,Potency,[1],inactive
same,Potency,[10],inactive
same,Potency,[2],inactive
same,outcome,[4],inactive
same,outcome,[5],inactive
same,Potency,[6],inactive
same,Potency,[8],inactive
ClC(Cl)Cl,Potency,[9],inactive
same,outcome,[7],inactive
same,outcome,[3],inactive
same,outcome,[4],inactive
same,Potency,[8],inactive
CCCCNC(=S)NCCCC,Potency,[10],9.69 µM (active)
same,Potency,[2],inactive
same,outcome,[7],inactive
same,outcome,[3],inactive
same,outcome,[4],inactive
same,outcome,[5],inactive
same,Potency,[6],inactive
Cc1nc(-c2ccccn2)ncc1C(=O)Nn1cc(C)c2cc(F)ccc21,Potency,[9],inactive
same,outcome,[7],inactive
same,outcome,[3],inactive
same,outcome,[4],inactive
same,outcome,[5],inactive
same,Potency,[6],inactive
same,Potency,[8],inactive
O=S(=O)(O)C(F)(F)F,Potency,[9],inactive
same,Potency,[2],inactive
same,outcome,[7],inactive
same,outcome,[4],inactive
same,outcome,[5],inactive
same,Potency,[6],inactive
same,Potency,[8],inactive
O=C(O)c1ccccc1Nc1cc(Cl)ccc1C(=O)O,"viability change, negative = cytotoxic",[7],0.61% [at 15.8 µM]
same,"activity change, negative = cytotoxicity",[3],9.07% [at 15.8 µM]
same,activation,[4],-1.11% [at 15.8 µM]
same,"activity, negative = inhibition",[5],1.01% [at 10.5 µM]
same,activation,[6],-0.215% [at 11.8 µM]
same,"activity change, negative = cytotoxicity",[8],7.26% [at 19 µM]
CN(CCCN1c2ccccc2CCc2ccccc21)CC(=O)c1ccc(Cl)cc1,Potency,[10],inactive
same,Potency,[2],inactive
same,outcome,[7],inactive
same,outcome,[3],inactive
same,outcome,[4],inactive
same,outcome,[5],inactive
same,Potency,[6],inactive
CC1CN(c2ccccc2)NC1=O (stereo not given),Potency,[10],inactive
same,Potency,[2],inactive
same,outcome,[7],inactive
same,outcome,[3],inactive
same,outcome,[4],inactive
same,outcome,[5],inactive
same,Potency,[6],inactive
same,Potency,[8],inactive
Nc1cccc(S(=O)(=O)O)c1,Potency,[9],inactive
same,outcome,[7],inactive
same,outcome,[3],inactive
same,outcome,[4],inactive
same,Potency,[8],inactive
